From PubChem BioAssay (EPA / NIEHS)
Records with an inconclusive call do not appear. Some compounds were tested as several samples or in several runs, with calls that do not always agree. Calls of active or inactive are those of the source. The calls were made as follows, unless noted: active = hit-call score of the fitted dose curve at least 0.9, where 1 is the maximum; inactive = score below 0.9.

Assays:
[1] = ACEA_ER_80hr: ACEA Biosciences xCELLigence Real-Time Cell Analysis on Estrogen Receptor Agonism for Proliferation (AID 2282667; active = hit-call score of the fitted dose curve at least 0.9, where 1 is the maximum); conditions: T47D proliferation, impedance (xCELLigence), 80 h
Procedure, shortened: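 Impedance readout (RT-CES) of T47D proliferation at 80 h post-dose; gain of signal vs DMSO baseline. Compounds: 8 conc, 1:4 serial, top 100 uM final, ≤0.5% DMSO; biological duplicate.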

[2] = ATG_CRE_CIS: Attagene CIS-FACTORIAL HepG2 Assay for human cAMP Responsive Element (CRE) binding protein 3 (AID 2282926); conditions: HepG2 CRE cis-reporter, Attagene multiplexed mRNA; actives raise or lower the signal
Procedure, shortened: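 Readout: fluorescently labelled reporter transcripts resolved by capillary electrophoresis after RT-PCR, taken 24 h post-dosing in transfected HepG2. Endogenous transcription factor activity drives each cis-element reporter; gain or loss of signal fitted relative to DMSO control.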

[3] = APR_HepG2_CellCycleArrest_24hr: Apredica 24-hour HepG2 Assay for Cell Cycle Arrest (AID 2282905); conditions: imaging, actives raise or lower the signal;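 also: cell cycle arrest scored as ratio of 2N to 4N nuclear DNA content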
Procedure, shortened: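 Compounds (0.39 to 200 uM, final DMSO 0.5% v/v) are applied to HepG2 cells for 24 hours; cells are then fixed, permeabilized and nuclei labeled with Hoechst 33342. Automated imaging measures DNA content, and activity is fitted in both directions against DMSO.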

[4] = APR_HepG2_NuclearSize_24hr: Apredica 24-hour HepG2 Assay for Nuclear Size (AID 2282907); conditions: high-content imaging, actives raise or lower the signal
Procedure, shortened: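 Nuclear size is measured by fluorescence high-content imaging of Hoechst-labelled HepG2 nuclei after 24 hr of treatment (0.39–200 uM, 0.5% DMSO). Cells are fixed in 3.7% formaldehyde before staining, and DMSO serves as the baseline for bidirectional curve fitting.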

[5] = APR_HepG2_CellLoss_24hr: Apredica 24-hour HepG2 Assay for Cell Loss (AID 2282908); conditions: high-content imaging;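 as to AC50: fit in both directions so a hit may be cell loss or gain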
Procedure, shortened: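 Nuclear count serves as the viability measure: treated cells are fixed, permeabilized and labelled with Hoechst 33342, and six images per well are analysed to identify valid nuclei. Doses span 0.39–200 uM, and activity in either direction is scored against DMSO.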

[6] = APR_HepG2_MicrotubuleCSK_24hr: Apredica 24-hour HepG2 Assay for Microtubule CSK Stabilty (AID 2282909); conditions: HepG2 microtubule cytoskeleton imaging, actives raise or lower the signal
Procedure, shortened: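 Compounds were applied to HepG2 cells for 24 hours across 0.39–200 uM in duplicate, with final DMSO at 0.5% v/v. Fixed, permeabilized cells were labeled for alpha-tubulin and nuclei, and tubulin fluorescence was quantified by imaging, fitted bidirectionally against DMSO.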

[7] = APR_HepG2_MitoMembPot_24hr: Apredica 24-hour HepG2 Assay for Mitochondrial Membrane Potential (AID 2282911); conditions: imaging, actives raise or lower the signal
Procedure, shortened: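 HepG2, 24 hr dosing, 10 concentrations 0.39–200 uM, 0.5% DMSO final. Live-cell MitoTracker Red CMXRos 250 nM 30 min, then 3.7% formaldehyde fix. HCS fluorescence imaging, 20x; bidirectional fit vs DMSO baseline.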

[8] = APR_HepG2_MitoMass_24hr: Apredica 24-hour HepG2 Assay for Mitochondrial Mass (AID 2282912); conditions: high-content imaging, actives raise or lower the signal
Procedure, shortened: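 After 24 hr of treatment at 0.39 to 200 uM, HepG2 cells take up 250 nM MitoTracker Red CMXRos for 30 min and are then fixed with 3.7% formaldehyde. Per-well images are quantified, and any change in either direction is scored against solvent.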

[9] = APR_HepG2_p53Act_24hr: Apredica 24-hour HepG2 Assay for p53 Activation (AID 2282913); conditions: high-content imaging, actives raise or lower the signal;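 also: p53 protein immunofluorescence averaged per cell in HepG2 with Hoechst nuclei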
Procedure, shortened: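 Read-out: Cy5 immunofluorescence for p53 in fixed, permeabilized HepG2, imaged by HCS with Hoechst-defined nuclei. Dosing was 24 hr at 0.39–200 uM in 0.5% DMSO. Curves were fitted bidirectionally relative to DMSO.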

[10] = APR_HepG2_CellCycleArrest_72hr: Apredica 72-hour HepG2 Assay for Cell Cycle Arrest (AID 2282914); conditions: high-content imaging, actives raise or lower the signal
Procedure, shortened: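 HepG2, 72 hr exposure, 10-point 0.39–200 uM, duplicate, 0.5% DMSO final. Fix 3.7% formaldehyde 30 min RT, Triton X-100 0.5%, Hoechst 33342 2 ug/mL. ArrayScan 20x, six fields/well; DNA content per nucleus; bidirectional fit vs DMSO.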

[11] = APR_HepG2_CellLoss_72hr: Apredica 72-hour HepG2 Assay for Cell Loss (AID 2282915); conditions: high-content imaging
Procedure, shortened: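 HepG2 cells exposed 72 h to compound at 0.39–200 uM (10 concentrations, duplicate) in 0.5% DMSO. Fixed with 3.7% formaldehyde and Hoechst 33342-stained. Imaged at 20x; nuclear count gives cell number, fitted bidirectionally versus DMSO.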

[12] = APR_HepG2_P-H2AX_72hr: Apredica 72-hour HepG2 Assay for H2AX Phosphorylation (AID 2282916); conditions: imaging, actives raise or lower the signal;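 also: phospho-histone H2A.x immunostain intensity per cell marking DNA damage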
Procedure, shortened: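 Human hepatoma HepG2 cells are dosed across ten concentrations (0.39 to 200 uM, 0.5% v/v DMSO) and incubated 72 hr. Phospho-histone H2A.x is then detected by antibody staining alongside c-Jun and Hoechst, and quantified by automated fluorescence imaging.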

[13] = APR_HepG2_MitoMembPot_72hr: Apredica 72-hour HepG2 Assay for Mitochondrial Membrane Potential (AID 2282917); conditions: imaging, actives raise or lower the signal
Procedure, shortened: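 HepG2 cells dosed 72 hr with compound at 0.39–200 uM in duplicate, 0.5% v/v DMSO final. Mitochondria stained with 250 nM MitoTracker Red CMXRos for 30 min before formaldehyde fixation, imaged by high-content fluorescence; bidirectional fit versus DMSO.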

[14] = APR_HepG2_MicrotubuleCSK_72hr: Apredica 72-hour HepG2 Assay for Microtubule CSK Stabilty (AID 2282919); conditions: HepG2 microtubule cytoskeleton, high-content imaging, actives raise or lower the signal
Procedure, shortened: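 HepG2, 72 hr cmpd exposure, 0.39–200 uM (10 pts, duplicate), 0.5% DMSO. 3.7% formaldehyde fix, 0.5% Triton perm, anti-alpha-tubulin/Cy5 plus Hoechst. HCS fluorescence intensity; bidirectional fit vs DMSO baseline; taxol as positive control.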

[15] = APR_HepG2_P-H2AX_24hr: Apredica 24-hour HepG2 Assay for H2AX Phosphorylation (AID 2282920); conditions: high-content imaging, actives raise or lower the signal
Procedure, shortened: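 HCS fluorescence imaging of phospho-H2A.x immunostain (with Hoechst 33342 nuclear counterstain) in HepG2 after 24 hr compound exposure; 10 concentrations, 0.39–200 uM, duplicate wells, 0.5% v/v DMSO. Gain or loss of signal fitted relative to DMSO baseline.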

[16] = APR_HepG2_StressKinase_72hr: Apredica 72-hour HepG2 Assay for Stress Kinase (AID 2282921); conditions: HepG2 stress kinase (phospho-c-Jun) imaging, actives raise or lower the signal
Procedure, shortened: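 After a 72 h compound treatment spanning 0.39 to 200 uM, formaldehyde-fixed cells are labelled for phosphorylated c-Jun and nuclei, imaged by automated fluorescence microscopy, and activity is fitted in both directions relative to DMSO controls.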

[17] = APR_HepG2_StressKinase_24hr: Apredica 24-hour HepG2 Assay for Stress Kinase (AID 2282922); conditions: HepG2 stress kinase (phospho-c-Jun) imaging, actives raise or lower the signal
Procedure, shortened: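 Read-out: phospho-c-Jun immunofluorescence (Cy3 secondary) quantified by high-content imaging at 20x, nuclei defined by Hoechst 33342. Human HepG2 liver cells dosed 24 hr, 0.39–200 uM, DMSO 0.5% v/v; gain or loss of signal fitted relative to DMSO.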

[18] = APR_HepG2_p53Act_72hr: Apredica 72-hour HepG2 Assay for p53 Activation (AID 2282923); conditions: high-content imaging, actives raise or lower the signal;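 also: average cellular p53 protein immunofluorescence intensity in HepG2 cells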
Procedure, shortened: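 Imaging-based endpoint: after 72 hr compound exposure (up to 200 uM, 0.5% DMSO), fixed and permeabilized monolayers were labelled with anti-p53 antibody and imaged; signal change in either direction was fitted relative to DMSO controls.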

[19] = APR_HepG2_MitoMass_72hr: Apredica 72-hour HepG2 Assay for Mitochondrial Mass (AID 2282924); conditions: high-content imaging, actives raise or lower the signal;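 also: MitoTracker Red CMXRos stain intensity per cell imaged as mitochondrial mass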
Procedure, shortened: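 Read-out: MitoTracker Red fluorescence intensity from automated imaging (20x, six fields per well) in human HepG2 liver cells. Dosing ran 72 hr, 0.39–200 uM, 0.5% DMSO; bidirectional curve fitting versus DMSO baseline.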

[20] = APR_HepG2_NuclearSize_72hr: Apredica 72-hour HepG2 Assay for Nuclear Size (AID 2282925); conditions: high-content imaging, actives raise or lower the signal
Procedure, shortened: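 Read-out: nuclear diameter from Hoechst 33342 images (ArrayScan, 20x, six fields/well), via cell-cycle image analysis. HepG2 were dosed 0.39–200 uM for 72 hr in 0.5% DMSO. Bidirectional fit relative to DMSO.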

## CC(C)c1cccc(C(C)C)c1O
[1]
  outcome: inactive
[2]
  outcome: inactive

## O=C(O)C(Cl)(Cl)Cl
[3]
  outcome: inactive
[4]
  outcome: inactive
[5]
  AC50: 100 µM (active)
  outcome: inactive
[6]
  outcome: inactive
[7]
  AC50: 101 µM (active)
  outcome: inactive
[8]
  AC50: 161 µM (active)
  outcome: inactive
[9]
  AC50: 165 µM (active)
  outcome: inactive
[10]
  AC50: 171 µM (active)
  outcome: inactive
[11]
  AC50: 110 µM (active)
  outcome: inactive
[12]
  outcome: inactive
[13]
  outcome: inactive
[14]
  outcome: inactive
[15]
  AC50: 106 µM (active)
  outcome: inactive
[16]
  outcome: inactive
[17]
  outcome: inactive
[18]
  outcome: inactive
[19]
  AC50: 162 µM (active)
  outcome: inactive
[20]
  outcome: inactive
[2]
  outcome: inactive

## CC12CC1(C)C(=O)N(c1cc(Cl)cc(Cl)c1)C2=O (centres undefined)
[3]
  outcome: inactive
[4]
  outcome: inactive
[5]
  outcome: inactive
[6]
  outcome: inactive
[7]
  outcome: inactive
[8]
  outcome: inactive
[9]
  outcome: inactive
[10]
  outcome: inactive
[11]
  outcome: inactive
[12]
  outcome: inactive
[13]
  outcome: inactive
[14]
  outcome: inactive
[15]
  outcome: inactive
[16]
  outcome: inactive
[17]
  outcome: inactive
[18]
  outcome: inactive
[19]
  outcome: inactive
[20]
  outcome: inactive
[2]
  outcome: inactive

## NC(=O)O
[3]
  AC50: 10.7 µM (active)
[4]
  AC50: 9.65 µM (active)
[5]
  AC50: 6.38 µM (active)
[6]
  AC50: 12.2 µM (active)
[7]
  AC50: 0.205 µM (active)
[8]
  AC50: 59.3 µM (active)
[9]
  AC50: 9.29 µM (active)
[10]
  AC50: 12.2 µM (active)
[11]
  AC50: 3.92 µM (active)
[12]
  AC50: 4.73 µM (active)
[13]
  outcome: inactive
[14]
  AC50: 3.05 µM (active)
[15]
  AC50: 9.46 µM (active)
[16]
  AC50: 3.02 µM (active)
[17]
  AC50: 4.39 µM (active)
[18]
  AC50: 3.66 µM (active)
[19]
  outcome: inactive
[20]
  AC50: 23.5 µM (active)
[2]
  outcome: inactive

## C=CC(=O)OCCCCCC(C)C
[3]
  outcome: inactive
[4]
  outcome: inactive
[5]
  outcome: inactive
[6]
  outcome: inactive
[7]
  outcome: inactive
[8]
  outcome: inactive
[9]
  outcome: inactive
[10]
  AC50: 108 µM (active)
[11]
  AC50: 92.1 µM (active)
[12]
  outcome: inactive
[13]
  outcome: inactive
[14]
  outcome: inactive
[15]
  outcome: inactive
[16]
  outcome: inactive
[17]
  outcome: inactive
[18]
  outcome: inactive
[19]
  outcome: inactive
[20]
  outcome: inactive
[2]
  outcome: inactive

## C[C@H]1CCCC(=O)CCC/C=C/c2cc(O)cc(O)c2C(=O)O1
[1]
  AC50: 0.00378 µM (active)
[2]
  outcome: inactive

## O=S(=O)(c1ccc(Cl)cc1)c1ccc(Cl)cc1
[1]
  outcome: inactive
[2]
  outcome: inactive

## C[C@]12CCC(=O)C[C@@H]1CC[C@@H]1[C@@H]2CC[C@]2(C)[C@@H](O)CC[C@@H]12
[3]
  outcome: inactive
[4]
  outcome: inactive
[5]
  outcome: inactive
[6]
  outcome: inactive
[7]
  outcome: inactive
[8]
  outcome: inactive
[9]
  outcome: inactive
[10]
  outcome: inactive
[11]
  AC50: 64.5 µM (active)
[12]
  AC50: 91.2 µM (active)
[13]
  outcome: inactive
[14]
  outcome: inactive
[15]
  outcome: inactive
[16]
  outcome: inactive
[17]
  outcome: inactive
[18]
  outcome: inactive
[19]
  outcome: inactive
[20]
  outcome: inactive
[2]
  outcome: inactive
